{"source": "PubChem BioAssay (EPA / NIEHS)", "note": "Active and inactive are the calls of the source. How the source made its calls: active means hit-call score of the fitted dose curve at least 0.9, where 1 is the maximum; inactive means score below 0.9."}
{"read-out": "Insulin-like growth factor-binding protein 1 (IGFBP1), IGFBP1 (gene 3484)", "assay": "LTEA_HepaRG_IGFBP1: Life Technologies and Expression Analysis (LTEA) Assay for Insulin-like growth factor-binding protein 1 (IGFBP1) using HepaRG (AID 2283508)", "details": "mRNA level, 48 h; actives raise or lower the signal", "outline": "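HepaRG cells, plated 48 h then switched to serum-free induction medium, exposed in duplicate for 48 h to 8-point half-log series from 100 uM in 0.5% DMSO. mRNA measured by qRT-PCR, normalized to ACTB/GAPDH/POLR2A; bidirectional fit versus DMSO.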"}
{"smiles": "NC=O", "outcome": "inactive"}
{"smiles": "O=C1c2c(O)cccc2Cc2cccc(O)c21", "outcome": "inactive"}
{"smiles": "O=C(O)c1cccnc1", "outcome": "inactive"}
{"smiles": "CC(=O)[C@@]1(O)CC[C@H]2[C@@H]3CCC4=CC(=O)CC[C@]4(C)[C@H]3CC[C@@]21C", "outcome": "inactive"}
{"smiles": "CCc1nc(N)nc(N)c1-c1ccc(Cl)cc1", "AC50": "57.7 µM (active)"}
{"smiles": "O=Cc1ccccc1C=O", "outcome": "inactive"}
{"smiles": "O=C1CCCCC1", "outcome": "inactive"}
{"smiles": "CCN(CC)CCOc1ccc(C(=C(Cl)c2ccccc2)c2ccccc2)cc1", "AC50": "61.2 µM (active)"}
{"smiles": "CN(C)C(=O)NC1(c2ccccc2)CCN(CCC[C@]2(c3ccc(Cl)c(Cl)c3)CCCN(C(=O)c3ccccc3)C2)CC1", "AC50": "18.2 µM (active)"}
{"smiles": "N[C@@H](Cc1c[nH]c2ccccc12)C(=O)O", "outcome": "inactive"}
{"smiles": "CCCCCCC(CCCCCCCCCCC(=O)OCC(COC(C)=O)OC(C)=O)OC(C)=O", "note": "(stereo not given)", "outcome": "inactive"}
{"smiles": "O=C(O)CC(O)(CC(=O)O)C(=O)O", "outcome": "inactive"}
{"smiles": "Cc1ccc(C(C)(C)C)c(O)c1", "outcome": "inactive"}
{"smiles": "CCc1cc(C2=C(C(=O)O)N(c3ccccc3C(F)(F)F)S(=O)(=O)c3ccccc32)cc2c1OCO2", "AC50": "75.4 µM (active)"}
{"smiles": "CCOCCOCCO", "outcome": "inactive"}
{"smiles": "CC(N)=O", "outcome": "inactive"}
{"smiles": "C=CCCCCCCCCCCCC", "outcome": "inactive"}
{"smiles": "CSc1ccc(Oc2ccc(S(N)(=O)=O)cc2CN(C)C)cc1C", "AC50": "69.7 µM (active)"}
{"smiles": "CC(C)c1cccc(C(C)C)c1NC(=O)NS(=O)(=O)c1cc(C(C)(C)O)co1", "outcome": "inactive"}
{"smiles": "CCCCOC(=O)CCCCC(=O)OCCCC", "outcome": "inactive"}
{"smiles": "CC(C)(O)c1ccc(CNC(=O)c2cccnc2Oc2ccc(F)cc2)cc1", "outcome": "inactive"}
{"smiles": "Cc1c(C)c2c(c(C)c1O)CCC(C)(COc1ccc(CC3SC(=O)NC3=O)cc1)O2", "note": "(stereo not given)", "AC50": "50 µM (active)"}
{"smiles": "CCCCCCCC(=O)OC", "outcome": "inactive"}
{"smiles": "O=C(O)CN(CC(=O)O)CC(=O)O", "outcome": "inactive"}
{"smiles": "O=[Si]=O", "outcome": "inactive"}
{"smiles": "COc1ccc(OC(F)(F)F)cc1CN[C@H]1CCCN[C@H]1c1ccccc1", "AC50": "71.7 µM (active)"}
{"smiles": "Cc1ccc(-c2cc(C(F)(F)F)nn2-c2ccc(S(N)(=O)=O)cc2)cc1", "outcome": "inactive"}
{"smiles": "CCCCCCCCCCCCCCCCO", "outcome": "inactive"}
{"smiles": "O=C1NC(=O)C(c2ccccc2)(c2ccccc2)N1", "outcome": "inactive"}
{"smiles": "CC(=O)O", "outcome": "inactive"}
{"read-out": "Interleukin 6 (IL6), IL6 (gene 3569)", "assay": "LTEA_HepaRG_IL6: Life Technologies and Expression Analysis (LTEA) Assay for Interleukin 6 (IL6) using HepaRG (AID 2283509)", "details": "mRNA level, 48 h; actives raise or lower the signal", "outline": "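Transcript levels, normalized to three housekeeping genes, were quantified by qRT-PCR after 48 h chemical treatment of HepaRG cells. Eight-point half-log series from 100 uM in 0.5% DMSO, duplicates. Fitted both directions against DMSO baseline.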"}
{"smiles": "NC=O", "outcome": "inactive"}
{"smiles": "O=C1c2c(O)cccc2Cc2cccc(O)c21", "outcome": "inactive"}
{"smiles": "O=C(O)c1cccnc1", "outcome": "inactive"}
{"smiles": "CC(=O)[C@@]1(O)CC[C@H]2[C@@H]3CCC4=CC(=O)CC[C@]4(C)[C@H]3CC[C@@]21C", "outcome": "inactive"}
{"smiles": "CCc1nc(N)nc(N)c1-c1ccc(Cl)cc1", "outcome": "inactive"}
{"smiles": "O=Cc1ccccc1C=O", "outcome": "inactive"}
{"smiles": "O=C1CCCCC1", "outcome": "inactive"}
{"smiles": "CCN(CC)CCOc1ccc(C(=C(Cl)c2ccccc2)c2ccccc2)cc1", "AC50": "81.8 µM (active)"}
{"smiles": "CN(C)C(=O)NC1(c2ccccc2)CCN(CCC[C@]2(c3ccc(Cl)c(Cl)c3)CCCN(C(=O)c3ccccc3)C2)CC1", "AC50": "22.7 µM (active)"}
{"smiles": "N[C@@H](Cc1c[nH]c2ccccc12)C(=O)O", "outcome": "inactive"}
{"smiles": "CCCCCCC(CCCCCCCCCCC(=O)OCC(COC(C)=O)OC(C)=O)OC(C)=O", "note": "(stereo not given)", "outcome": "inactive"}
{"smiles": "O=C(O)CC(O)(CC(=O)O)C(=O)O", "outcome": "inactive"}
{"smiles": "Cc1ccc(C(C)(C)C)c(O)c1", "outcome": "inactive"}
{"smiles": "CCc1cc(C2=C(C(=O)O)N(c3ccccc3C(F)(F)F)S(=O)(=O)c3ccccc32)cc2c1OCO2", "AC50": "78.5 µM (active)"}
{"smiles": "CCOCCOCCO", "outcome": "inactive"}
{"smiles": "CC(N)=O", "outcome": "inactive"}
{"smiles": "C=CCCCCCCCCCCCC", "outcome": "inactive"}
{"smiles": "CSc1ccc(Oc2ccc(S(N)(=O)=O)cc2CN(C)C)cc1C", "AC50": "88.2 µM (active)"}
{"smiles": "CC(C)c1cccc(C(C)C)c1NC(=O)NS(=O)(=O)c1cc(C(C)(C)O)co1", "outcome": "inactive"}
{"smiles": "CCCCOC(=O)CCCCC(=O)OCCCC", "outcome": "inactive"}
{"smiles": "CC(C)(O)c1ccc(CNC(=O)c2cccnc2Oc2ccc(F)cc2)cc1", "outcome": "inactive"}
{"smiles": "Cc1c(C)c2c(c(C)c1O)CCC(C)(COc1ccc(CC3SC(=O)NC3=O)cc1)O2", "note": "(stereo not given)", "AC50": "88.2 µM (active)"}
{"smiles": "CCCCCCCC(=O)OC", "outcome": "inactive"}
{"smiles": "O=C(O)CN(CC(=O)O)CC(=O)O", "outcome": "inactive"}
{"smiles": "O=[Si]=O", "outcome": "inactive"}
{"smiles": "COc1ccc(OC(F)(F)F)cc1CN[C@H]1CCCN[C@H]1c1ccccc1", "AC50": "82.9 µM (active)"}
{"smiles": "Cc1ccc(-c2cc(C(F)(F)F)nn2-c2ccc(S(N)(=O)=O)cc2)cc1", "AC50": "81.4 µM (active)"}
{"smiles": "CCCCCCCCCCCCCCCCO", "outcome": "inactive"}
{"smiles": "O=C1NC(=O)C(c2ccccc2)(c2ccccc2)N1", "outcome": "inactive"}
{"smiles": "CC(=O)O", "outcome": "inactive"}
{"read-out": "Interleukin 6 Receptor (IL6R), IL6R (gene 3570)", "assay": "LTEA_HepaRG_IL6R: Life Technologies and Expression Analysis (LTEA) Assay for Interleukin 6 Receptor (IL6R) using HepaRG (AID 2283510);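 on AC50: differentiated human HepaRG liver cells in serum-free induction medium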", "details": "mRNA level, 48 h; actives raise or lower the signal", "outline": "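IL6R transcript level by qRT-PCR after 48 h chemical exposure (8-point, half-log, max 100 uM, 0.5% DMSO vehicle) of HepaRG cells in serum-free induction medium. Normalized to three housekeeping genes; curves fitted in both directions relative to DMSO.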"}
{"smiles": "NC=O", "outcome": "inactive"}
{"smiles": "O=C1c2c(O)cccc2Cc2cccc(O)c21", "outcome": "inactive"}
{"smiles": "O=C(O)c1cccnc1", "outcome": "inactive"}
{"smiles": "CC(=O)[C@@]1(O)CC[C@H]2[C@@H]3CCC4=CC(=O)CC[C@]4(C)[C@H]3CC[C@@]21C", "outcome": "inactive"}
{"smiles": "CCc1nc(N)nc(N)c1-c1ccc(Cl)cc1", "AC50": "26.7 µM (active)"}
{"smiles": "O=Cc1ccccc1C=O", "outcome": "inactive"}
{"smiles": "O=C1CCCCC1", "outcome": "inactive"}
{"smiles": "CCN(CC)CCOc1ccc(C(=C(Cl)c2ccccc2)c2ccccc2)cc1", "outcome": "inactive"}
{"smiles": "CN(C)C(=O)NC1(c2ccccc2)CCN(CCC[C@]2(c3ccc(Cl)c(Cl)c3)CCCN(C(=O)c3ccccc3)C2)CC1", "AC50": "17.2 µM (active)"}
{"smiles": "N[C@@H](Cc1c[nH]c2ccccc12)C(=O)O", "outcome": "inactive"}
{"smiles": "CCCCCCC(CCCCCCCCCCC(=O)OCC(COC(C)=O)OC(C)=O)OC(C)=O", "note": "(stereo not given)", "outcome": "inactive"}
{"smiles": "O=C(O)CC(O)(CC(=O)O)C(=O)O", "outcome": "inactive"}
{"smiles": "Cc1ccc(C(C)(C)C)c(O)c1", "outcome": "inactive"}
{"smiles": "CCc1cc(C2=C(C(=O)O)N(c3ccccc3C(F)(F)F)S(=O)(=O)c3ccccc32)cc2c1OCO2", "outcome": "inactive"}
{"smiles": "CCOCCOCCO", "outcome": "inactive"}
{"smiles": "CC(N)=O", "outcome": "inactive"}
{"smiles": "C=CCCCCCCCCCCCC", "outcome": "inactive"}
{"smiles": "CSc1ccc(Oc2ccc(S(N)(=O)=O)cc2CN(C)C)cc1C", "outcome": "inactive"}
{"smiles": "CC(C)c1cccc(C(C)C)c1NC(=O)NS(=O)(=O)c1cc(C(C)(C)O)co1", "outcome": "inactive"}
{"smiles": "CCCCOC(=O)CCCCC(=O)OCCCC", "outcome": "inactive"}
{"smiles": "CC(C)(O)c1ccc(CNC(=O)c2cccnc2Oc2ccc(F)cc2)cc1", "outcome": "inactive"}
{"smiles": "Cc1c(C)c2c(c(C)c1O)CCC(C)(COc1ccc(CC3SC(=O)NC3=O)cc1)O2", "note": "(stereo not given)", "AC50": "92.9 µM (active)"}
{"smiles": "CCCCCCCC(=O)OC", "outcome": "inactive"}
{"smiles": "O=C(O)CN(CC(=O)O)CC(=O)O", "outcome": "inactive"}
{"smiles": "O=[Si]=O", "outcome": "inactive"}
{"smiles": "COc1ccc(OC(F)(F)F)cc1CN[C@H]1CCCN[C@H]1c1ccccc1", "outcome": "inactive"}
{"smiles": "Cc1ccc(-c2cc(C(F)(F)F)nn2-c2ccc(S(N)(=O)=O)cc2)cc1", "outcome": "inactive"}
{"smiles": "CCCCCCCCCCCCCCCCO", "AC50": "50 µM (active)"}
{"smiles": "O=C1NC(=O)C(c2ccccc2)(c2ccccc2)N1", "outcome": "inactive"}
{"smiles": "CC(=O)O", "outcome": "inactive"}
